The list is not random: actives were taken first. Their share in the collection is about 6.9%.
Cy5 interf NS3h: Cy5 fluorescence quenchers or enhancers, artefact control for HCV NS3 helicase inhibitor project, biochemical, ChemBridge library, Cy5 readout | fluorescence interference ratio at 100 µM | hit rate 6% among 16,000 | AID 720488, 2013 | Cy5-dT15 DNA with NS3h, fluorescence interference; actives lie on both sides; signal over control mean, under 1 quenches;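 active = compound fluorescence over control fluorescence at most 0.8, a quencher, or at least a set upper limit, an enhancer; inactive = ratio between 0.8 and the set upper limit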
NS3h inh CB: HCV NS3 helicase inhibitors, primary screen, biochemical, fluorescence polarization, ChemBridge library; NS3h Cy5-dT15 DNA binding; inhibition, % at 100 µM; hit rate 1.6% among 16,000;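 active = inhibition above the average over every tested compound plus 3 SD, cut at about 40% in these data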
HCV NS3h conf: HCV NS3 helicase inhibitors, retest, confirmation, biochemical, fluorescence polarization, ChemBridge library; NS3h binding to Cy5-dT15 DNA; hit rate 20% among 240; shares compounds with NS3h inh CB; inhibition, % at 100 µM;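 active = percent inhibition of 50% or more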
SSB-DNA FP CB: E. coli SSB-DNA binding inhibitors, counter-screen for HCV NS3 helicase inhibitor project, biochemical, fluorescence polarization, selected ChemBridge compounds | shares compounds with NS3h inh CB | E. coli SSB binding Cy5-dT15 | inhibition, % at 100 µM | hit rate 40% among 240 | AID 720486, 2013;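 active = inhibition of at least 50%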;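 also: displacers lower Cy5 polarization so higher inhibition means more SSB displaced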
Target sequence (P0AGE0 whole entry, looked up): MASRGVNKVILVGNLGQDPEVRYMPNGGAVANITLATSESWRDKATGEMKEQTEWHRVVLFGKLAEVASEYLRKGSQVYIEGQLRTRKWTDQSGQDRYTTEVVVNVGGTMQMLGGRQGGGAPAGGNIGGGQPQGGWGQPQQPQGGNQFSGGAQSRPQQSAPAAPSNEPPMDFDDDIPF
Cy5 SSB fluor CB: Cy5 fluorescence interference with SSB-bound oligo, artefact control for HCV NS3 helicase inhibitor project, biochemical, E. coli SSB, selected ChemBridge compounds. shares compounds with NS3h inh CB. Cy5-dT15/E. coli SSB fluorescence interference; actives lie on both sides. fluorescence interference ratio at 100 µM. hit rate 8% among 240. AID 720487, 2013;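 active = fluorescence interference ratio at or above 1.2, signal boosting, or at or below 0.8, signal quenching; inactive = ratio between 0.8 and 1.2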
Cy5 fluor confirm: Cy5-DNA-NS3h complex fluorescence interference, confirmation, artefact control for HCV NS3 helicase inhibitor project, biochemical, ChemBridge library. AID 720489, 2013. hit rate 44% among 240. Cy5-dT15 DNA/NS3h fluorescence interference counterscreen. fluorescence interference ratio at 100 µM, hits read low. shares compounds with NS3h inh CB;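 active = fluorescence interference ratio at or below 0.8 quencher or at or above a set limitenhancer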
Hits are given with their value; - = inactive.

SMILES | Cy5 interf NS3h | NS3h inh CB | others
Cc1ccc(C)n1-c1cc(C(=O)O)ccc1O | 1.4 | 96 | HCV NS3h conf=85;SSB-DNA FP CB=104;Cy5 SSB fluor CB=-;Cy5 fluor confirm=-
CCC(C)c1ccc(OCCOc2ccc(/C=C3/SC(=S)N(C)C3=O)cc2)cc1 (stereo not given) | - | -
CCCNC(=O)c1cc2nc(-c3ccc(OC)cc3)cc(C(F)(F)F)n2n1 | - | -
COc1cccc(OCC(=O)NCc2ccncc2)c1 | - | -
CN1C(=O)/C(=C/c2ccccc2F)SC1=S | - | -
Cc1ccc(NCC2OCc3ccccc3CO2)cc1 | - | -
Cc1ccc(N2C(=O)NC(=O)/C(=C\c3ccsc3)C2=O)cc1 | 1.2 | 55 | HCV NS3h conf=-;SSB-DNA FP CB=-;Cy5 SSB fluor CB=-;Cy5 fluor confirm=0.74
Cc1ccc(C2CC(C(F)(F)F)n3nc(C(=O)N4CCN(Cc5ccccc5)CC4)cc3N2)cc1 (stereo not given) | 0.76 | -
COc1ccc(OC)c(/C=N\NC(=O)c2ccn[nH]2)c1 | - | -
COCCOC(=O)C1=C(C)NC(C)=C(C(=O)OCCOC)C1c1ccc(-c2cccc(Cl)c2)o1 | - | -
C=CCNC(=O)C(=O)NCc1ccc(C)cc1 | - | -
O=C1C=CC(=O)N1c1cccc(Cl)c1 | - | 55 | HCV NS3h conf=-;SSB-DNA FP CB=-;Cy5 SSB fluor CB=-;Cy5 fluor confirm=-
O=C1C(=Cc2ccccc2F)C(=O)c2ccccc21 | - | 61 | HCV NS3h conf=-;SSB-DNA FP CB=-;Cy5 SSB fluor CB=-;Cy5 fluor confirm=0.74
Cc1ccc2nc(-c3ccc([N+](=O)[O-])cc3)cn2c1 | - | -
COc1ccc(-c2cn3c(n2)SCC3)cc1 | - | -
Cc1ccc(NC(=O)C2C3CC/C=C\CCC32)cc1 (stereo not given) | - | -
O=C(/C=C/c1ccccc1)NCC1OCCc2ccccc21 (stereo not given) | - | -
Cc1cc(NC(=O)c2cccc([N+](=O)[O-])c2C)ccc1Br | - | -
Cc1cc(Cl)ccc1OCC(=O)Nc1ccc(F)c([N+](=O)[O-])c1 | - | -
O=C(O)CCNC(=O)COc1ccccc1 | - | -
CCOC(=O)c1cccc(N2C(=O)C=CC2=O)c1 | - | 55 | HCV NS3h conf=-;SSB-DNA FP CB=-;Cy5 SSB fluor CB=-;Cy5 fluor confirm=-
COc1ccc(-c2cc(C(F)(F)F)n3nc(C(=O)N4CCc5ccccc5C4)cc3n2)cc1 | - | -
CCOc1cccc(C2NC(=O)NC(C)=C2C(=O)OCc2ccc(OC)cc2)c1 (stereo not given) | - | -
CCOc1ccc(N2C(=O)CC(Cc3ccccc3)C2=O)cc1 (stereo not given) | - | -
COc1cc(OC)c(OC)cc1/C=C1/C(=O)NC(=O)N(c2ccccc2)C1=O | 1.2 | 44 | HCV NS3h conf=-;SSB-DNA FP CB=-;Cy5 SSB fluor CB=-;Cy5 fluor confirm=-
SMILES | Cy5 interf NS3h | NS3h inh CB | others
Cc1ccc(S(=O)(=O)n2cc(C=C3C(=O)NC(=S)NC3=O)c3ccccc32)cc1 | - | 61 | HCV NS3h conf=-;SSB-DNA FP CB=82;Cy5 SSB fluor CB=-;Cy5 fluor confirm=-
O=C1C(=Cc2ccccc2)C(=O)c2ccccc21 | - | 46 | HCV NS3h conf=-;SSB-DNA FP CB=-;Cy5 SSB fluor CB=-;Cy5 fluor confirm=0.78
COc1ccc(-c2cn3cccc(C)c3n2)cc1Br | - | -
COc1ccc(C(=O)Nc2cc(Cl)ccc2Cl)cc1NC(=O)c1ccccc1C | - | -
O=C(Nc1ccc(Cl)c(Cl)c1)c1ccc2c(c1)OCCO2 | - | - | HCV NS3h conf=-;SSB-DNA FP CB=-;Cy5 SSB fluor CB=-;Cy5 fluor confirm=-
O=C(/C=C/c1cccc(C(F)(F)F)c1)Nc1ccc(Br)cc1 | - | -
COc1ccc(C2CC(C(F)(F)F)n3ncc(C(=O)O)c3N2)cc1OC (stereo not given) | - | -
CC(=O)COc1ccc2c(oc(=O)c3ccccc32)c1C | - | - | HCV NS3h conf=-;SSB-DNA FP CB=-;Cy5 SSB fluor CB=-;Cy5 fluor confirm=0.71
COc1ccc(N(CC(=O)Nc2ccc(Cl)cc2C)S(=O)(=O)c2ccc(C)c([N+](=O)[O-])c2)cc1 | 0.68 | -
COc1ccc(Cn2c(SC)nc3ccccc32)cc1 | - | -
O=C1OC(c2ccc(F)cc2)=N/C1=C\c1ccc(Cl)cc1 | - | -
O=C1NC(=S)N/C1=C/c1ccc(OCc2cccc(C(=O)O)c2)cc1 | - | 62 | HCV NS3h conf=-;SSB-DNA FP CB=-;Cy5 SSB fluor CB=-;Cy5 fluor confirm=0.77
